Reference: PubChem BioAssay AID1159580 (chemical genetic matrix, 2015)
Values joined by “and” are separate entries in the source; they are usually repeats but may differ in a detail not shown here. Identical values can stand only once. About 2,000 (36%) of roughly 5,500 compounds were called active. Another 18% or so got no clear call; they are omitted. Cut-off read from the data, not from the text of the source: active = normalized growth mostly below about 0.91 (no sharp cut-off); inconclusive = no clear call, values can overlap the other calls; inactive = mostly above about 0.92. The list shows a part of the results.

Assay: chemical genetic growth profiling, strain panel (AID 1159580);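 note: tested at 20 µM; growth read once vehicle control cultures reached saturation at 30 °C; 1 = growth at the plate median or of vehicle wells; lower values mean less growth of the strain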
Conditions: growth OD

Measured: normalized growth

CC(C)[N+](C)(CCOC(=O)C1c2ccccc2Oc2ccccc21)C(C)C
inactive: S. cerevisiae deletion strains, locus YJR075W, strain HOC1, stronger effect = lower value 1.02 | S. cerevisiae deletion strains, locus YKL009W, strain mrt4, stronger effect = lower value 1.02 | S. cerevisiae deletion strains, locus YKL068W, stronger effect = lower value 1.01 | S. cerevisiae deletion strains, locus YKL085W, strain MDH1 (second series), stronger effect = lower value 1.01 | S. cerevisiae deletion strains, locus YKL085W, strain MDH1, stronger effect = lower value 1.01 | S. cerevisiae deletion strains, locus YKL160W, strain elf1, stronger effect = lower value 1.04 | S. cerevisiae deletion strains, locus YKL190W, strain CNB1, stronger effect = lower value 1.02 | S. cerevisiae deletion strains, locus YKR001C, strain vps1, stronger effect = lower value 1.01 | S. cerevisiae deletion strains, locus YKR026C, strain gcn3, stronger effect = lower value 0.997 | S. cerevisiae deletion strains, locus YKR091W, strain srl3, stronger effect = lower value 0.994 | S. cerevisiae deletion strains, locus YLL001W, strain dnm1, stronger effect = lower value 1.01 | S. cerevisiae deletion strains, locus YLL026W, stronger effect = lower value 1.02 | S. cerevisiae deletion strains, locus YLL041C, strain sdh2, stronger effect = lower value 1 | S. cerevisiae deletion strains, locus YLR027C, strain aat2, stronger effect = lower value 1 | S. cerevisiae deletion strains, locus YLR039C, strain RIC1, stronger effect = lower value 1.05 | S. cerevisiae deletion strains, locus YLR058C, strain SHM2, stronger effect = lower value 1.01 | S. cerevisiae deletion strains, locus YLR102C, strain apc9, stronger effect = lower value 1 | S. cerevisiae deletion strains, locus YLR113W, strain HOG1, stronger effect = lower value 1.02 | S. cerevisiae deletion strains, locus YLR221C, strain rsa3, stronger effect = lower value 0.996 | S. cerevisiae deletion strains, locus YLR258W, strain gsy2, stronger effect = lower value 1.02 | S. cerevisiae deletion strains, locus YLR262C, strain YPT6 (second series), stronger effect = lower value 1 | S. cerevisiae deletion strains, locus YLR262C, strain YPT6, stronger effect = lower value 1.07 | S. cerevisiae deletion strains, locus YLR268W, strain sec22, stronger effect = lower value 1.02 | S. cerevisiae deletion strains, locus YLR320W, strain mms22, stronger effect = lower value 0.985 | S. cerevisiae deletion strains, locus YLR330W, strain CHS5, stronger effect = lower value 1 | S. cerevisiae deletion strains, locus YLR342W, strain FKS1 (second series), stronger effect = lower value 1.02 | S. cerevisiae deletion strains, locus YLR342W, strain FKS1, stronger effect = lower value 1.02 | S. cerevisiae deletion strains, locus YLR357W, strain rsc2, stronger effect = lower value 1.02 | S. cerevisiae deletion strains, locus YLR370C, strain arc18, stronger effect = lower value 1.01 | S. cerevisiae deletion strains, locus YLR371W, strain rom2, stronger effect = lower value 1.01 | S. cerevisiae deletion strains, locus YLR384C, strain iki3, stronger effect = lower value 1.02 | S. cerevisiae deletion strains, locus YLR418C, strain cdc73, stronger effect = lower value 1.02 | S. cerevisiae deletion strains, locus YML016C, strain PPZ1, stronger effect = lower value 1 | S. cerevisiae deletion strains, locus YML032C, strain rad52, stronger effect = lower value 1.01 | S. cerevisiae deletion strains, locus YML120C, strain ndi1, stronger effect = lower value 1.01 | S. cerevisiae deletion strains, locus YML124C, strain tub3, stronger effect = lower value 1.01 | S. cerevisiae deletion strains, locus YMR058W, strain fet3, stronger effect = lower value 1 | S. cerevisiae deletion strains, locus YMR078C, strain ctf18, stronger effect = lower value 1 | S. cerevisiae deletion strains, locus YMR125W, strain sto1, stronger effect = lower value 1 | S. cerevisiae deletion strains, locus YMR129W, stronger effect = lower value 1.01 | S. cerevisiae deletion strains, locus YMR205C, strain PFK2, stronger effect = lower value 0.998 | S. cerevisiae deletion strains, locus YMR223W, strain ubp8, stronger effect = lower value 0.994 | S. cerevisiae deletion strains, locus YMR231W, strain pep5, stronger effect = lower value 1.01 | S. cerevisiae deletion strains, locus YMR307W, strain GAS1, stronger effect = lower value 1.01 and 1.02 | S. cerevisiae deletion strains, locus YNL067W, strain RPL9B, stronger effect = lower value 1.01 | S. cerevisiae deletion strains, locus YNL071W, strain lat1, stronger effect = lower value 1.01 | S. cerevisiae deletion strains, locus YNL128W, strain TEP1, stronger effect = lower value 1.02 | S. cerevisiae deletion strains, locus YNL153C, strain GIM3, stronger effect = lower value 1.01 and 0.989 | S. cerevisiae deletion strains, locus YNL175C, strain NOP13, stronger effect = lower value 1.02 | S. cerevisiae deletion strains, locus YNL183C, strain NPR1, stronger effect = lower value 0.971 | S. cerevisiae deletion strains, locus YNL197C, strain WHI3, stronger effect = lower value 0.999 | S. cerevisiae deletion strains, locus YNL209W, strain ssb2, stronger effect = lower value 1.01 | S. cerevisiae deletion strains, locus YNL224C, strain SQS1, stronger effect = lower value 1 | S. cerevisiae deletion strains, locus YNL233W, strain BNI4, stronger effect = lower value 1.01 | S. cerevisiae deletion strains, locus YNL248C, strain rpa49, stronger effect = lower value 1.04 | S. cerevisiae deletion strains, locus YNL250W, strain rad50, stronger effect = lower value 1.02 | S. cerevisiae deletion strains, locus YNL271C, strain bni1, stronger effect = lower value 1.01 | S. cerevisiae deletion strains, locus YNL298W, strain CLA4, stronger effect = lower value 1.03 | S. cerevisiae deletion strains, locus YNL307C, strain MCK1, stronger effect = lower value 1 | S. cerevisiae deletion strains, locus YNL322C, strain KRE1 (second series), stronger effect = lower value 1.02 | S. cerevisiae deletion strains, locus YNR049C, strain mso1, stronger effect = lower value 1.01 | S. cerevisiae deletion strains, locus YNR052C, strain pop2, stronger effect = lower value 1.01 | S. cerevisiae deletion strains, locus YOL006C, strain TOP1, stronger effect = lower value 1 | S. cerevisiae deletion strains, locus YOL012C, strain htz1 0.959 | S. cerevisiae deletion strains, locus YOL147C, strain pex11, stronger effect = lower value 1.01 | S. cerevisiae deletion strains, locus YOR001W, strain rrp6, stronger effect = lower value 0.976 | S. cerevisiae deletion strains, locus YOR061W, strain CKA2, stronger effect = lower value 1.01 | S. cerevisiae deletion strains, locus YOR069W, strain VPS5, stronger effect = lower value 1 | S. cerevisiae deletion strains, locus YOR070C, strain gyp1, stronger effect = lower value 1.01 | S. cerevisiae deletion strains, locus YOR080W, strain dia2, stronger effect = lower value 1.01 | S. cerevisiae deletion strains, locus YOR083W, strain WHI5 (second series), stronger effect = lower value 1.01 | S. cerevisiae deletion strains, locus YOR083W, strain WHI5, stronger effect = lower value 0.979 | S. cerevisiae deletion strains, locus YOR106W, strain vam3, stronger effect = lower value 1.03 | S. cerevisiae deletion strains, locus YOR136W, strain idh2, stronger effect = lower value 1 | S. cerevisiae deletion strains, locus YOR144C, strain elg1, stronger effect = lower value 1 | S. cerevisiae deletion strains, locus YOR184W, strain ser1, stronger effect = lower value 1.01 | S. cerevisiae deletion strains, locus YOR231W, strain MKK1, stronger effect = lower value 0.991 | S. cerevisiae deletion strains, locus YOR265W, strain rbl2, stronger effect = lower value 1 | S. cerevisiae deletion strains, locus YOR270C, strain vph1, stronger effect = lower value 1.04 | S. cerevisiae deletion strains, locus YOR290C, strain snf2, stronger effect = lower value 1.02 | S. cerevisiae deletion strains, locus YOR316C, strain cot1, stronger effect = lower value 1.01 | S. cerevisiae deletion strains, locus YPL051W, strain arl3, stronger effect = lower value 1.02 | S. cerevisiae deletion strains, locus YPL055C, strain LGE1, stronger effect = lower value 1.01 | S. cerevisiae deletion strains, locus YPL078C, strain atp4, stronger effect = lower value 1.02 | S. cerevisiae deletion strains, locus YPL106C, strain sse1, stronger effect = lower value 1.01 | S. cerevisiae deletion strains, locus YPL240C, strain hsp82, stronger effect = lower value 1.01 | S. cerevisiae deletion strains, locus YPL241C, strain CIN2, stronger effect = lower value 1.01 | S. cerevisiae deletion strains, locus YPL256C, strain CLN2, stronger effect = lower value 1.06 | S. cerevisiae deletion strains, locus YPR119W, strain clb2, stronger effect = lower value 0.996 | S. cerevisiae deletion strains, locus YPR141C, strain kar3, stronger effect = lower value 1.01 | S. cerevisiae deletion strains, locus YPR163C, strain tif3, stronger effect = lower value 1 | S. cerevisiae deletion strains, locus YPR167C, strain met16, stronger effect = lower value 1 | S. cerevisiae deletion strains, strain wtn01, stronger effect = lower value 1.01 | S. cerevisiae strains, strain wild type, stronger effect = lower value 1
